Values of other authors, collected in PubChem BioAssay AID977610.
In all, about 3,600 compounds went through this assay and about 3,600 (100%) were called active. Cut-off not given; nearly all actives show Ki up to about 18000 µM. So high a share suggests a set chosen from earlier hits. This is one part of the list. Numbered stars: 1 amine (or outer) side, 2 acyl side, 3 side chain; on linkers, the order of the positions; unused ones are H or OH. Where a SMILES comes first, the peptide text is derived from it. Square brackets hold non-standard residues; d marks the D form. Residues, ends and D or L forms follow the SMILES beside them. Peptide text beside a SMILES is read from it. [ ]: non-standard residue; d: D form. LeuΨ(S-CHOHCH2)Ala = CC(C)C[C@H](N[*:1])[C@@H](O)C[C@@H](C)C(=O)[*:2]; X2 = O=C([C@H](Cc1ccc(O[P+](O)(O)O)cc1)N[*:1])[*:2]; Orn(CH(NH2)2) = NC(N)NCCC[C@H](N)C(=O)O; Sta = CC(C)C[C@H](N)[C@@H](O)CC(=O)O

Assay: PubChem AID 977610
Conditions: PDB protein-ligand complexes, literature Ki

## C[C@@H]1N[C@@H](c2cn(-c3ccccc3)nn2)[C@H](O)[C@@H]1O
protein: Alpha-L-fucosidase Fuc2970, PDB entry 4pee
  Ki: 0.0048 µM (active)

## NCCCC[C@H](N[C@@H](CCc1ccccc1)C(=O)O)C(=O)N1CC=C[C@H]1C(=O)O
protein: human somatic angiontensin-I converting enzyme N domain, PDB entry 2c6n
  Ki: 0.131 µM (active)

## NCc1cccc(C[C@H](C[P+](O)(O)[C@@H](N)CCc2ccccc2)C(=O)O)c1
protein: Aminopeptidase N, PDB entry 4quo
  Ki: 0.012 µM (active)

## NCc1ccc(C[C@H](C[P+](O)(O)[C@@H](N)CCc2ccccc2)C(=O)O)cc1
protein: Aminopeptidase N, PDB entry 4qhp
  Ki: 0.009 µM (active)

## N[C@@H](CCc1ccccc1)[P+](O)(O)C[C@@H](Cc1ccccc1)C(O)O
protein: Aminopeptidase N, PDB entry 4qme
  Ki: 0.302 µM (active)

## N[C@@H](CCc1cccnc1)[P+](O)(O)C[C@@H](Cc1ccccc1)C(=O)O
protein: Aminopeptidase N, PDB entry 4qir
  Ki: 0.112 µM (active)

## O=C(O)c1cccc(-c2cnc([C@@H](O)CCCCCCc3ccccc3)o2)n1
protein: Humanized Variant of Fatty Acid Amide Hydrolase (L192F, F194Y, A377T, S435N, I491V, V495M), PDB entry 3k7f
  Ki: 0.02 µM (active)

## O=C(O)c1cccc(-c2cnc([C@@H](O)CCc3ccc(-c4ccccc4)cc3)o2)n1
protein: Humanized Variant of Fatty Acid Amide Hydrolase (L192F, F194Y, A377T, S435N, I491V, V495M), PDB entry 3k83
  Ki: 0.022 µM (active)

## Cc1ccc(-c2cnc([C@@H](O)CCCCCCc3ccccc3)o2)nc1
protein: Fatty-acid amide hydrolase 1 (L192F, F194Y, A377T, S435N, I491V, V495M mutation), PDB entry 4j5p
  Ki: 0.012 µM (active)

## O=C1CC(NC(=O)c2c(Cl)cccc2Cl)=CC=N1
protein: Non-receptor tyrosine-protein kinase TYK2 (D1023N mutation), PDB entry 4gfo
  Ki: 0.24 µM (active)
protein: Tyrosine-protein kinase JAK2, PDB entry 4gfm
  Ki: 0.06 µM (active)

## CC(=O)N[C@@H](CCCNC(N)N)C(=O)N[C@@H](Cc1c[nH]c2ccccc12)C(=O)N[C@H]1CCCCCCCNC(=O)[C@@H]2CCCN2C(=O)[C@H](CCCNC(N)N)NC(=O)[C@H](C)NC(=O)[C@@H]2CCCN2C(=O)[C@H](Cc2ccccc2)NC1=O
protein: Menin, PDB entry 4i80
  Ki: 0.0238 µM (active)

## Oc1ccc(Br)cc1/C=C/S(O)(O)O
protein: CARBONIC ANHYDRASE 2, PDB entry 4bcw
  Ki: 100 µM (active)

## CC(C)C[C@@H](N)[C@H](O)C(=O)N[C@H](C(=O)N[C@H](C(=O)N[C@@H](CC(=O)O)C(=O)O)C(C)C)C(C)C
protein: Glutamyl aminopeptidase, PDB entry 4kx8
  Ki: 0.074 µM (active)

## O=[N+]([O-])c1ccc2n[nH]nc2c1
protein: KEMP ELIMINASE HG3.17 (V6I, Q37K, K50Q, G82A, M84C, S89N, Q90F, T105I, A125T, T142N, T208M, S265T, F267M, W275A, R276F,, PDB entry 4bs0
  Ki: 2 µM (active)

## CSCC[C@H](NC(=O)[C@H](CO)NC(=O)[C@H](CCC(N)=O)NC(=O)[C@H](CCCN=C(N)N)NC(=O)[C@H](CS)NC(=O)[C@@H](N)[C@@H](C)O)C(=O)N[C@@H](CS)C(=O)N[C@H](C(=O)N[C@@H](C)C(=O)N[C@@H](CCCN=C(N)N)C(=O)O)[C@@H](C)O (tested in a mixture with another compound) (H-TCRQSMCTAR-OH)
protein: urokinase-type plasminogen activator (uPA), PDB entry 4mnv
  Ki: 11.6 µM (active)

## H-RWQDTRL-OH
protein: CFTR Associated Ligand (CAL) PDZ domain, PDB entry 4k75
  Ki: 56.2 µM (active)

## H-SRWQTSII-OH
protein: CFTR Associated Ligand (CAL) PDZ domain, PDB entry 4k6y
  Ki: 14.8 µM (active)

## CNc1nc2c(CC[C@H]3O[C@@H](OC)[C@H](O)[C@@H]3OC)c3nc(N)[nH]c(=O)c3cc2[nH]1
protein: tRNA guanine transglycosylase (TGT), PDB entry 4kwo
  Ki: 0.353 µM (active)

## Cc1nnc(CNCCN2C(O)c3cccc4c(N(C)C)ccc(c34)C2O)s1 (stereo not drawn)
protein: insect beta-N-acetyl-D-hexosaminidase OfHex1, PDB entry 3wmc
  Ki: 0.31 µM (active)

## Cc1nnc(CNCCN2C(O)c3cccc4cccc(c34)C2O)s1 (stereo not drawn)
protein: insect beta-N-acetyl-D-hexosaminidase OfHex1, PDB entry 3wmb
  Ki: 4.28 µM (active)

## CC(=O)N[C@@H](Cc1ccc(O[P+](O)(O)O)cc1)C(=O)N[C@H](C(=O)N1CCC[C@H]1C(=O)N[C@@H](CCC(=O)O)C(=O)N1CCC[C@H]1C(N)=O)[C@@H](C)O (Ac-[X2]TPEP-NH2)
protein: E3 ubiquitin-protein ligase CBL, PDB entry 4gpl
  Ki: 1.3 µM (active)

## C=C1CS[C@H]([C@H](N)C(=O)O)N=C1C(=O)O
protein: AmpC Beta-Lactamase, PDB entry 4okp
  Ki: 2000 µM (active)

## N[C@H](C(=O)O)[C@@H]1N=C(C(=O)O)CCS1
protein: AmpC Beta-Lactamase, PDB entry 4old
  Ki: 2000 µM (active)

## Cc1ccc(NC(=O)c2cccc(C(F)(F)F)c2)cc1-c1ccc2nc(NC3CC3)ncc2c1
protein: Mitogen-activated protein kinase 1 (Q103A, C164L mutation), PDB entry 4i5h
  Ki: 0.002 µM (active)

## Cc1cccc(Nc2cc(S(O)(O)O)c(N)c3c2C(=O)c2ccccc2C3=O)c1
protein: ecto-nucleoside triphosphate diphosphohydrolase 2, RnNTPDase2, PDB entry 4cd1
  Ki: 12.8 µM (active)

## CCCCCC(=O)O[C@@H](CO)CO[P+](O)(O)OCC[N+](C)(C)C
protein: Avermectin-sensitive glutamate-gated chloride channel GluCl alpha, PDB entry 4tnw
  Ki: 167 µM (active)

## Nc1ncnc2c(CN3C[C@H](O)[C@H](O)[C@H]3CO)c[nH]c12
protein: Inosine-adenosine-guanosine-nucleoside hydrolase, PDB entry 4i71
  Ki: 0.018 µM (active)

## Nc1ncnc2c(CN3C[C@H](CSCC[C@H](N)C(=O)O)[C@@H](O)C3)c[nH]c12
protein: 5'-methylthioadenosine/S-adenosylhomocysteine nucleosidase, PDB entry 4f3k
  Ki: 6.9e-05 µM (active)

## O=c1[nH]cnc2c(CN3C[C@H](O)[C@H](O)[C@H]3CO)csc12
protein: Inosine-adenosine-guanosine-nucleoside hydrolase, PDB entry 4i73
  Ki: 0.19 µM (active)
protein: Inosine-adenosine-guanosine-nucleoside hydrolase, PDB entry 4i74
  Ki: 0.19 µM (active)

## Nc1ncnc2c([C@@H]3N[C@H](CO)[C@@H](O)[C@H]3O)c[nH]c12
protein: Inosine-adenosine-guanosine-nucleoside hydrolase, PDB entry 4i72
  Ki: 0.0009 µM (active)

## CSCC[C@H](NC(=O)[C@H](C)N)C(=O)N[C@@H](CCCNC(N)N)C(=O)N[C@H](C(=O)O)C(C)C (H-AM[Orn(CH(NH2)2)]V-OH)
protein: E3 ubiquitin-protein ligase XIAP (C202A, C213G mutation), PDB entry 4j48
  Ki: 2.41 µM (active)

## O=[N+]([O-])c1cccc2ncccc12
protein: PDE10A2, PDB entry 4lm1
  Ki: 590 µM (active)

## Nc1nc(N)c2cc(CNc3cc(Cl)ccc3Cl)cnc2n1
protein: Dihydrofolate reductase(Q35S, N64F mutants), PDB entry 3oaf
  Ki: 0.0016 µM (active)
protein: human Dihydrofolate reductase, DHFR, PDB entry 4g95
  Ki: 0.0244 µM (active)

## CC(C)C[C@H](NC(=O)[C@H](CC(N)=O)NC(=O)[C@@H](NC(=O)[C@H](CCC(=O)O)NC(=O)[C@H](CO)NC(=O)[C@H](Cc1c[nH]c2ccccc12)NC(=O)[C@@H](N)Cc1c[nH]c2ccccc12)C(C)C)[C@@H](O)C[C@@H](C)C(=O)N[C@@H](C)C(=O)N[C@@H](CCC(=O)O)C(=O)N[C@@H](Cc1ccccc1)C(=O)O (H-WWSEVN[LeuΨ(S-CHOHCH2)Ala]AEF-OH)
protein: Memapsin 2(?-secretase 1), PDB entry 1xn2
  Ki: 3e-05 µM (active)

## CC[C@H](C)[C@H](NC(=O)[C@H](CO)NC(=O)[C@H](CCCCNC(C)=O)NC(=O)[C@H](Cc1ccccc1)NC(=O)[C@@H](NC(=O)[C@H](CCC(=O)O)NC(=O)[C@H](Cc1ccc(O)cc1)NC(=O)[C@@H](NC(=O)[C@@H](N)CCCNC(N)N)[C@@H](C)O)[C@@H](C)O)C(=O)N[C@@H](CCSC)C(=O)N[C@@H](CCCCN)C(=O)N[C@@H](CCCCN)C(=O)N[C@@H](CO)C(=O)O (H-[Orn(CH(NH2)2)]TYETFK(Ac)SIMKKS-OH)
protein: Bromodomain-containing protein 4, PDB entry 2lsp
  Ki: 274 µM (active)

## CC[C@H](C)[C@H](NC(=O)[C@H](CCC(=O)O)NC(=O)[C@H](CCC(=O)O)NC(=O)[C@@H](NC(=O)[C@@H](N)CCCCN)[C@@H](C)O)C(=O)N[C@@H](CO)C(=O)N[C@@H](CCC(=O)O)C(=O)N[C@H](C(=O)N[C@@H](CC(N)=O)C(=O)N[C@@H](CC(C)C)[C@@H](O)CC(=O)N[C@H](C(=O)N[C@@H](C)C(=O)N[C@@H](CCC(=O)O)C(=O)N[C@@H](Cc1ccccc1)C(=O)O)C(C)C)C(C)C (H-KTEEISEVN[Sta]VAEF-OH)
protein: Memapsin 2(?-secretase 1), PDB entry 1xn3
  Ki: 0.04 µM (active)

## O=c1ccn([C@H]2C[C@H](O)[C@@H](CNC(c3ccccc3)(c3ccccc3)c3ccccc3)O2)c(=O)[nH]1
protein: Deoxyuridine 5'-triphosphate nucleotidohydrolase, putative, PDB entry 3t60
  Ki: 0.2 µM (active)

## Cn1ccnc1[C@@H](NC[C@H]1O[C@@H](n2ccc(=O)[nH]c2=O)C[C@@H]1O)c1ccccc1
protein: Deoxyuridine 5'-triphosphate nucleotidohydrolase, putative, PDB entry 3t6y
  Ki: 3 µM (active)

## O=c1ccn([C@H]2C[C@H](O)[C@@H](CNC(c3ccccc3)c3ccccc3)O2)c(=O)[nH]1
protein: Deoxyuridine 5'-triphosphate nucleotidohydrolase, putative, PDB entry 3t64
  Ki: 0.2 µM (active)

## CN(C[C@H]1O[C@@H](n2ccc(=O)[nH]c2=O)C[C@@H]1O)C(c1ccccc1)c1ccccc1
protein: Deoxyuridine 5'-triphosphate nucleotidohydrolase, putative, PDB entry 3t70
  Ki: 0.5 µM (active)
